Inconclusive results are not listed. The source made the active and inactive calls. Rule for the calls, unless noted: active = hit-call score of the fitted dose curve at least 0.9, where 1 is the maximum; inactive = score below 0.9.
What was measured:
[1] = ACEA_ER_80hr: ACEA Biosciences xCELLigence Real-Time Cell Analysis on Estrogen Receptor Agonism for Proliferation (AID 2282667; active = hit-call score of the fitted dose curve at least 0.9, where 1 is the maximum); conditions: T47D proliferation, impedance (xCELLigence), 80 h
Procedure, shortened: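 Estrogen-driven proliferation is captured as electrode impedance in T47D cells 80 h after compound addition. Test articles ran at 8 concentrations, 1:4 dilutions from 100 uM final, in two replicate plates.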

[2] = APR_HepG2_CellCycleArrest_24hr: Apredica 24-hour HepG2 Assay for Cell Cycle Arrest (AID 2282905); conditions: imaging, actives raise or lower the signal;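 note: cell cycle arrest scored as ratio of 2N to 4N nuclear DNA content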
Procedure, shortened: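 Compounds (0.39 to 200 uM, final DMSO 0.5% v/v) are applied to HepG2 cells for 24 hours; cells are then fixed, permeabilized and nuclei labeled with Hoechst 33342. Automated imaging measures DNA content, and activity is fitted in both directions against DMSO.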

[3] = APR_HepG2_NuclearSize_24hr: Apredica 24-hour HepG2 Assay for Nuclear Size (AID 2282907); conditions: high-content imaging, actives raise or lower the signal
Procedure, shortened: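 Nuclear size is measured by fluorescence high-content imaging of Hoechst-labelled HepG2 nuclei after 24 hr of treatment (0.39–200 uM, 0.5% DMSO). Cells are fixed in 3.7% formaldehyde before staining, and DMSO serves as the baseline for bidirectional curve fitting.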

[4] = APR_HepG2_CellLoss_24hr: Apredica 24-hour HepG2 Assay for Cell Loss (AID 2282908); conditions: high-content imaging
Procedure, shortened: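 Nuclear count serves as the viability measure: treated cells are fixed, permeabilized and labelled with Hoechst 33342, and six images per well are analysed to identify valid nuclei. Doses span 0.39–200 uM, and activity in either direction is scored against DMSO.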

[5] = APR_HepG2_MicrotubuleCSK_24hr: Apredica 24-hour HepG2 Assay for Microtubule CSK Stabilty (AID 2282909); conditions: HepG2 microtubule cytoskeleton imaging, actives raise or lower the signal
Procedure, shortened: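 Compounds were applied to HepG2 cells for 24 hours across 0.39–200 uM in duplicate, with final DMSO at 0.5% v/v. Fixed, permeabilized cells were labeled for alpha-tubulin and nuclei, and tubulin fluorescence was quantified by imaging, fitted bidirectionally against DMSO.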

[6] = APR_HepG2_MitoticArrest_24hr: Apredica 24-hour HepG2 Assay for Mitotic Arrest (AID 2282910); conditions: high-content imaging, actives raise or lower the signal
Procedure, shortened: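 HepG2, 24 hr dosing, 0.39–200 uM, 0.5% DMSO final. Formaldehyde-fixed, Triton-permeabilised, anti-phospho-histone H3 plus Hoechst. ArrayScan imaging at 20x; bidirectional fit vs DMSO baseline.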

[7] = APR_HepG2_MitoMembPot_24hr: Apredica 24-hour HepG2 Assay for Mitochondrial Membrane Potential (AID 2282911); conditions: imaging, actives raise or lower the signal
Procedure, shortened: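 Mitochondrial dye uptake (MitoTracker Red CMXRos, 250 nM, 30 min pre-fixation) in HepG2 after 24 hr compound exposure, 0.39–200 uM; ArrayScan images at 20x, activity fitted in both directions relative to DMSO.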

[8] = APR_HepG2_MitoMass_24hr: Apredica 24-hour HepG2 Assay for Mitochondrial Mass (AID 2282912); conditions: high-content imaging, actives raise or lower the signal
Procedure, shortened: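 After 24 hr of treatment at 0.39 to 200 uM, HepG2 cells take up 250 nM MitoTracker Red CMXRos for 30 min and are then fixed with 3.7% formaldehyde. Per-well images are quantified, and any change in either direction is scored against solvent.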

[9] = APR_HepG2_p53Act_24hr: Apredica 24-hour HepG2 Assay for p53 Activation (AID 2282913); conditions: high-content imaging, actives raise or lower the signal;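 note: p53 protein immunofluorescence averaged per cell in HepG2 with Hoechst nuclei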
Procedure, shortened: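 Following 24 hr dosing of HepG2 at 0.39–200 uM, the cells undergo formaldehyde fixation, Triton permeabilization and multiplexed antibody labeling that includes p53 (Cy5). Signal from the imaging is referenced to DMSO solvent controls.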

[10] = APR_HepG2_CellCycleArrest_72hr: Apredica 72-hour HepG2 Assay for Cell Cycle Arrest (AID 2282914); conditions: high-content imaging, actives raise or lower the signal
Procedure, shortened: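 Using multiplexed high-content imaging, HepG2 nuclei stained with Hoechst 33342 (2 ug/mL) were analysed for DNA content after fixation and permeabilization. Treatment lasted 72 hr across 0.39–200 uM in duplicate with final DMSO 0.5% v/v; DMSO served as negative control.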

[11] = APR_HepG2_CellLoss_72hr: Apredica 72-hour HepG2 Assay for Cell Loss (AID 2282915); conditions: high-content imaging
Procedure, shortened: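 HepG2 cells exposed 72 h to compound at 0.39–200 uM (10 concentrations, duplicate) in 0.5% DMSO. Fixed with 3.7% formaldehyde and Hoechst 33342-stained. Imaged at 20x; nuclear count gives cell number, fitted bidirectionally versus DMSO.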

[12] = APR_HepG2_P-H2AX_72hr: Apredica 72-hour HepG2 Assay for H2AX Phosphorylation (AID 2282916); conditions: imaging, actives raise or lower the signal;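 note: phospho-histone H2A.x immunostain intensity per cell marking DNA damage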
Procedure, shortened: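 Human hepatoma HepG2 cells are dosed across ten concentrations (0.39 to 200 uM, 0.5% v/v DMSO) and incubated 72 hr. Phospho-histone H2A.x is then detected by antibody staining alongside c-Jun and Hoechst, and quantified by automated fluorescence imaging.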

[13] = APR_HepG2_MitoMembPot_72hr: Apredica 72-hour HepG2 Assay for Mitochondrial Membrane Potential (AID 2282917); conditions: imaging, actives raise or lower the signal
Procedure, shortened: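 HepG2 cells dosed 72 hr with compound at 0.39–200 uM in duplicate, 0.5% v/v DMSO final. Mitochondria stained with 250 nM MitoTracker Red CMXRos for 30 min before formaldehyde fixation, imaged by high-content fluorescence; bidirectional fit versus DMSO.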

[14] = APR_HepG2_MitoticArrest_72hr: Apredica 72-hour HepG2 Assay for Mitotic Arrest (AID 2282918); conditions: high-content imaging, actives raise or lower the signal
Procedure, shortened: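 Using high-content imaging of fixed HepG2 cells, phospho-histone H3 signal was measured following a 72 hr incubation with ten-point compound dilutions up to 200 uM. DMSO served as the negative control and baseline for bidirectional curve fitting.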

[15] = APR_HepG2_MicrotubuleCSK_72hr: Apredica 72-hour HepG2 Assay for Microtubule CSK Stabilty (AID 2282919); conditions: HepG2 microtubule cytoskeleton, high-content imaging, actives raise or lower the signal
Procedure, shortened: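 HepG2, 72 hr cmpd exposure, 0.39–200 uM (10 pts, duplicate), 0.5% DMSO. 3.7% formaldehyde fix, 0.5% Triton perm, anti-alpha-tubulin/Cy5 plus Hoechst. HCS fluorescence intensity; bidirectional fit vs DMSO baseline; taxol as positive control.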

[16] = APR_HepG2_P-H2AX_24hr: Apredica 24-hour HepG2 Assay for H2AX Phosphorylation (AID 2282920); conditions: high-content imaging, actives raise or lower the signal
Procedure, shortened: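 Human HepG2 liver cells, treated 24 hr with test chemicals (0.39–200 uM, final DMSO 0.5% v/v), are fixed and co-stained for phospho-H2A.x and c-Jun with Hoechst. Imaged intensity is fitted in both directions against DMSO controls.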

[17] = APR_HepG2_StressKinase_72hr: Apredica 72-hour HepG2 Assay for Stress Kinase (AID 2282921); conditions: HepG2 stress kinase (phospho-c-Jun) imaging, actives raise or lower the signal
Procedure, shortened: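 After a 72 h compound treatment spanning 0.39 to 200 uM, formaldehyde-fixed cells are labelled for phosphorylated c-Jun and nuclei, imaged by automated fluorescence microscopy, and activity is fitted in both directions relative to DMSO controls.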

[18] = APR_HepG2_StressKinase_24hr: Apredica 24-hour HepG2 Assay for Stress Kinase (AID 2282922); conditions: HepG2 stress kinase (phospho-c-Jun) imaging, actives raise or lower the signal
Procedure, shortened: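 Read-out: phospho-c-Jun immunofluorescence (Cy3 secondary) quantified by high-content imaging at 20x, nuclei defined by Hoechst 33342. Human HepG2 liver cells dosed 24 hr, 0.39–200 uM, DMSO 0.5% v/v; gain or loss of signal fitted relative to DMSO.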

[19] = APR_HepG2_p53Act_72hr: Apredica 72-hour HepG2 Assay for p53 Activation (AID 2282923); conditions: high-content imaging, actives raise or lower the signal;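 note: average cellular p53 protein immunofluorescence intensity in HepG2 cells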
Procedure, shortened: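 Imaging-based endpoint: after 72 hr compound exposure (up to 200 uM, 0.5% DMSO), fixed and permeabilized monolayers were labelled with anti-p53 antibody and imaged; signal change in either direction was fitted relative to DMSO controls.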

[20] = APR_HepG2_MitoMass_72hr: Apredica 72-hour HepG2 Assay for Mitochondrial Mass (AID 2282924); conditions: high-content imaging, actives raise or lower the signal;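 note: MitoTracker Red CMXRos stain intensity per cell imaged as mitochondrial mass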
Procedure, shortened: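 Read-out: MitoTracker Red fluorescence intensity from automated imaging (20x, six fields per well) in human HepG2 liver cells. Dosing ran 72 hr, 0.39–200 uM, 0.5% DMSO; bidirectional curve fitting versus DMSO baseline.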

Measured: outcome

OC1CCC(C2CCCCC2)CC1 (stereo not given)
inactive: all assays above

c1ccc2c(c1)ccc1ccccc12
inactive: all assays above

CCCCC[C@H](O)CC(=O)CCc1ccc(O)c(OC)c1
inactive: all assays above

CCCCCCC(=O)O
inactive: all assays above

COCC(C)OCC(C)O (stereo not given)
inactive: all assays above

OCCC(F)(F)C(F)(F)C(F)(F)C(F)(F)C(F)(F)C(F)(F)F
inactive: all assays above

— PubChem BioAssay (EPA / NIEHS)
